The record followed here is publication PMC11102866, “Nucleosome-bound NR5A2 structure reveals pioneer factor mechanism by DNA minor groove anchor competition”.

B1: 78 (nucleosome)
DNA 1: ATCCTGGAGAATCCCGGTGCCGAGGCCGCTCAATTGGTCGTAGACAGCTCTAGCACCGCTTAAACGCACGTACGCGCTGTTCAAGGCCATTTAACCGCCAAGGGGATTACTCCCTAGTCTCCAGGCACGTGTCAGATATATACATCCTGTGAT
DNA 2: ATCACAGGATGTATATATCTGACACGTGCCTGGAGACTAGGGAGTAATCCCCTTGGCGGTTAAATGGCCTTGAACAGCGCGTACGTGCGTTTAAGCGGTGCTAGAGCTGTCTACGACCAATTGAGCGGCCTCGGCACCGGGATTCTCCAGGAT
modifications: reconstituted with mouse histones H2A, H2B, H3.3 and H4
B2: 80 (nucleosome)
DNA 1: B1 DNA 1 with T81C, A83T, A84C, G85A, G86A, C87G, C88G, A89C, T90C, T91A
DNA 2: B1 DNA 2 with A63T, A64G, T65G, G66C, G67C, C68T, C69T, T70G, T71A, A73G
modifications: reconstituted with mouse histones H2A, H2B, H3.3 and H4
B3: 79 (nucleosome)
DNA 1: B1 DNA 1 with T81C, C82T, A83C, G85A, C87G, A89C, T90A
DNA 2: B1 DNA 2 with A64T, T65G, G67C, C69T, T71G, G72A, A73G
modifications: reconstituted with mouse histones H2A, H2B, H3.3 and H4
B4: 83 (nucleosome)
DNA 1: B1 DNA 1 with T81C, A83C, A84C, G85C, G86T, C88A, T90G, T91G, T92C, A93C
DNA 2: B1 DNA 2 with T61G, A62G, A63C, A64C, G66T, C68A, C69G, T70G, T71G, A73G
modifications: reconstituted with mouse histones H2A, H2B, H3.3 and H4
B5: 10 (nucleosome)
DNA 1: ATCCTGGAGAATTCAAGGCCAGAGGCCGCTCAATTGGTCGTAGACAGCTCTAGCACCGCTTAAACGCACGTACGCGCTGTCCCCCGCGTTTTAACCGCCAAGGGGATTACTCCCTAGTCTCCAGGCACGTGTCAGATATATACATCCTGTGAT
DNA 2: ATCACAGGATGTATATATCTGACACGTGCCTGGAGACTAGGGAGTAATCCCCTTGGCGGTTAAAACGCGGGGGACAGCGCGTACGTGCGTTTAAGCGGTGCTAGAGCTGTCTACGACCAATTGAGCGGCCTCTGGCCTTGAATTCTCCAGGAT
modifications: reconstituted with mouse histones H2A, H2B, H3.3 and H4
B6: 76 (nucleosome)
DNA 1: ATCCTGGAGAATCCCGGTGCCGAGGCCGCTCAATTGGTCGTAGACAGCTCTAGCACCGCTTAAACGCACGTACGCGCTTCAAGGCCAGTTTTAACCGCCAAGGGGATTACTCCCTAGTCTCCAGGCACGTGTCAGATATATACATCCTGTGAT
DNA 2: ATCACAGGATGTATATATCTGACACGTGCCTGGAGACTAGGGAGTAATCCCCTTGGCGGTTAAAACTGGCCTTGAAGCGCGTACGTGCGTTTAAGCGGTGCTAGAGCTGTCTACGACCAATTGAGCGGCCTCGGCACCGGGATTCTCCAGGAT
modifications: reconstituted with mouse histones H2A, H2B, H3.3 and H4
B7: 77 (nucleosome)
DNA 1: B1 DNA 1 with T81C, C82A, A84G, G86C, C88A, A89T
DNA 2: B1 DNA 2 with T65A, G66T, C68G, T70C, G72T, A73G
modifications: reconstituted with mouse histones H2A, H2B, H3.3 and H4
B8: 84 (nucleosome)
DNA 1: ATCCTGGAGAATCCCGGTGCCGAGGCCGCTCAATTGGTCGTAGACAGCTCTAGCACCGCTTAAACGCACGTACGCGCTGTCCCCCGTCAAGGCCACGCCAAGGGGATTACTCCCTAGTCTCCAGGCACGTGTCAGATATATACATCCTGTGAT
DNA 2: ATCACAGGATGTATATATCTGACACGTGCCTGGAGACTAGGGAGTAATCCCCTTGGCGTGGCCTTGACGGGGGACAGCGCGTACGTGCGTTTAAGCGGTGCTAGAGCTGTCTACGACCAATTGAGCGGCCTCGGCACCGGGATTCTCCAGGAT
modifications: reconstituted with mouse histones H2A, H2B, H3.3 and H4
B9: 85 (nucleosome)
DNA 1: B8 DNA 1 with T87C, C88T, A89C, G91A, C93G, A95C, C96A
DNA 2: B8 DNA 2 with G58T, T59G, G61C, C63T, T65G, G66A, A67G
modifications: reconstituted with mouse histones H2A, H2B, H3.3 and H4
B10: 81 (nucleosome)
DNA 1: ATCCTGGAGAATCCCGGTGCCGAGGCCGCTCAATTGGTCGTAGACAGCTCTAGCACCGCTTAAACGCACGTACGCGCTGTCCCTCAAGGCCAAACCGCCAAGGGGATTACTCCCTAGTCTCCAGGCACGTGTCAGATATATACATCCTGTGAT
DNA 2: ATCACAGGATGTATATATCTGACACGTGCCTGGAGACTAGGGAGTAATCCCCTTGGCGGTTTGGCCTTGAGGGACAGCGCGTACGTGCGTTTAAGCGGTGCTAGAGCTGTCTACGACCAATTGAGCGGCCTCGGCACCGGGATTCTCCAGGAT
modifications: reconstituted with mouse histones H2A, H2B, H3.3 and H4
B11: 86 (nucleosome)
DNA 1: B10 DNA 1 with T84C, A86G, A87C, G89T, C91A, A93G, A94G, G97A
DNA 2: B10 DNA 2 with C57T, T60C, T61C, G63T, C65A, T67G, T68C, A70G
modifications: reconstituted with mouse histones H2A, H2B, H3.3 and H4
B12: 87 (nucleosome)
DNA 1: B10 DNA 1 with T84C, A86G, A87C, G89T, C90T, A94G, C95G, G97C, C98A
DNA 2: B10 DNA 2 with G56T, C57G, G59C, T60C, G64A, C65A, T67G, T68C, A70G
modifications: reconstituted with mouse histones H2A, H2B, H3.3 and H4
B13: 82 (nucleosome)
DNA 1: B10 DNA 1 with T84C, C85T, A86C, G88A, C90G, A92C
DNA 2: B10 DNA 2 with T62G, G64C, C66T, T68G, G69A, A70G
modifications: reconstituted with mouse histones H2A, H2B, H3.3 and H4
B14: 74 (nucleosome)
DNA 1: ATCCTGGAGAATCCCGGTGCCGAGGCCGCTCAATTGGTCGTAGACAGCTCTAGCACCGCTTAAACGCACGTACGCGTCAAGGCCAGCGTTTTAACCGCCAAGGGGATTACTCCCTAGTCTCCAGGCACGTGTCAGATATATACATCCTGTGAT
DNA 2: ATCACAGGATGTATATATCTGACACGTGCCTGGAGACTAGGGAGTAATCCCCTTGGCGGTTAAAACGCTGGCCTTGACGCGTACGTGCGTTTAAGCGGTGCTAGAGCTGTCTACGACCAATTGAGCGGCCTCGGCACCGGGATTCTCCAGGAT
modifications: reconstituted with mouse histones H2A, H2B, H3.3 and H4
B15: 75 (nucleosome)
DNA 1: B6 DNA 1 with T79C, C80A, A82G, G84C, C86A, A87C
DNA 2: B6 DNA 2 with T67G, G68T, C70G, T72C, G74T, A75G
modifications: reconstituted with mouse histones H2A, H2B, H3.3 and H4

Numbering of substitutions follows the chain as printed. Names may count otherwise.

One assay has as its target NR5A2 wild type;histone octamer (Homo sapiens;, UniProt O00482;C0HKE1;Q6ZWY9;P84244;P62806 1-541;2-130;2-126;2-136;2-103, |). Nature of the assay: SeEN-seq (EMSA of nucleosome library followed by sequencing); 0.8 uM human NR5A2; 20 mM Tris-HCl pH 7.5, 120 mM NaCl, 1 mM MgCl2, 10 uM ZnCl2, 1 mM DTT, 100 ug/ml BSA, room temperature, 30 min; 0.1 uM nucleosome library; high values mean tight binding. On the technique in general: A gel shift assay detects complexes by their altered migration in electrophoresis.
Consider B1, for which the binding signal is 1.77 log2 enrichment (bound/unbound, relative to Widom 601).

For B2, the binding signal is 0.765 log2 enrichment (bound/unbound, relative to Widom 601).

For the molecule B3, the binding signal was 1.33 log2 enrichment (bound/unbound, relative to Widom 601).

In the case of B4, the binding signal is 0.795 log2 enrichment (bound/unbound, relative to Widom 601).

As to B5, the binding signal is 5.16 log2 enrichment (bound/unbound, relative to Widom 601).

B6: the binding signal is 1.83 log2 enrichment (bound/unbound, relative to Widom 601).

Regarding B7, the binding signal was 1.48 log2 enrichment (bound/unbound, relative to Widom 601).

As for B8, the binding signal was 0.634 log2 enrichment (bound/unbound, relative to Widom 601).

As for B9, the binding signal is 0.756 log2 enrichment (bound/unbound, relative to Widom 601).

Regarding B10, the binding signal was 0.772 log2 enrichment (bound/unbound, relative to Widom 601).

For B11, the binding signal is 0.668 log2 enrichment (bound/unbound, relative to Widom 601).

B12: the binding signal was 0.601 log2 enrichment (bound/unbound, relative to Widom 601).

In the case of B13, the binding signal was 0.634 log2 enrichment (bound/unbound, relative to Widom 601).

In the case of B14, the binding signal is 1.21 log2 enrichment (bound/unbound, relative to Widom 601).

Take B15: the binding signal was 1.29 log2 enrichment (bound/unbound, relative to Widom 601).

For the next assay, the target named is mouse Nr5a2 wild type;histone octamer (Mus musculus;, UniProt P45448;C0HKE1;Q6ZWY9;P84244;P62806 1-560;2-130;2-126;2-136;2-103, |). Briefly: SeEN-seq (EMSA of nucleosome library followed by sequencing); 1.2 uM mouse Nr5a2; 20 mM Tris-HCl pH 7.5, 120 mM NaCl, 1 mM MgCl2, 10 uM ZnCl2, 1 mM DTT, 100 ug/ml BSA, room temperature, 30 min; 0.1 uM nucleosome library; high values mean tight binding.
For the molecule B1, the binding signal is 2.13 log2 enrichment (bound/unbound, relative to Widom 601).

Take B2: the binding signal is 0.924 log2 enrichment (bound/unbound, relative to Widom 601).

Take B3: the binding signal is 1.29 log2 enrichment (bound/unbound, relative to Widom 601).

On to B4, for which the binding signal was 0.693 log2 enrichment (bound/unbound, relative to Widom 601).

Take B5: the binding signal is 4.92 log2 enrichment (bound/unbound, relative to Widom 601).

Regarding B6, the binding signal was 2.16 log2 enrichment (bound/unbound, relative to Widom 601).

On to B7, for which the binding signal is 1.71 log2 enrichment (bound/unbound, relative to Widom 601).

For the molecule B8, the binding signal is 0.756 log2 enrichment (bound/unbound, relative to Widom 601).

Turning to B9, the binding signal was 0.748 log2 enrichment (bound/unbound, relative to Widom 601).

Take B10: the binding signal was 0.954 log2 enrichment (bound/unbound, relative to Widom 601).

As for B11, the binding signal is 0.515 log2 enrichment (bound/unbound, relative to Widom 601).

As for B12, the binding signal was 0.435 log2 enrichment (bound/unbound, relative to Widom 601).

For the molecule B13, the binding signal was 0.729 log2 enrichment (bound/unbound, relative to Widom 601).

For B14, the binding signal was 1.39 log2 enrichment (bound/unbound, relative to Widom 601).

On to B15, for which the binding signal is 1.36 log2 enrichment (bound/unbound, relative to Widom 601).
